This note sets out measurements from PubChem BioAssay AID1851 (National Center for Advancing Translational Sciences (NCATS), 2009).

The campaign covered roughly 16,000 compounds. About 5,700 (36%) were called active. About 24% were inconclusive and are not listed. This is one part of the list. Unmarked numbers belong to inactive results. Calls come from the whole dose curve; as a rule, active = well fitted curve in the direction sought with a large enough effect; inconclusive = small, poorly fitted or top-dose-only effect, or effect the other way; inactive = no such curve, though single readings can be large or run the other way.
% is set by controls: 0 for no effect and ±100 for the full control effect.

This experiment deals with Cytochrome P450 1A2 (Homo sapiens) (UniProt P05177). The experiment can be described thus: Cytochrome panel assay with activity outcomes. The settings on record: recombinant CYP, pro-luciferin dealkylation, luminescence, p450-cyp1a2; series mostly up to 57.1 µM; activity, negative = inhibition: at the top concentration.
Cytochrome P450 1A2 (Homo sapiens), sequence (P05177 whole entry, looked up): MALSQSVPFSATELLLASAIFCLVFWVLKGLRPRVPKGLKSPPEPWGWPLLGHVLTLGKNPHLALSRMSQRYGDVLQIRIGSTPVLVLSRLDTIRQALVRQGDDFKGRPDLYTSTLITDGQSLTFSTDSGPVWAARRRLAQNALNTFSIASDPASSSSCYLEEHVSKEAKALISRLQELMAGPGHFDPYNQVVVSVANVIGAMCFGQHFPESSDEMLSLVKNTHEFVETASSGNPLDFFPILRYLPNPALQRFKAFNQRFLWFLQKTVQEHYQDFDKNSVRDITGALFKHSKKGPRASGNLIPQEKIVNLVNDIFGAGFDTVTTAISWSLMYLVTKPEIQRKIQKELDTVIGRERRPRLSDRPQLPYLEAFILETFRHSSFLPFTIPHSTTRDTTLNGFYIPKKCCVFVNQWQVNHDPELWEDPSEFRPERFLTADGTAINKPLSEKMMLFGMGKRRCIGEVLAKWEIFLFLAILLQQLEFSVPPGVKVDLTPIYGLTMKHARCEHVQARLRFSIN
In the case of `O=C(CSc1ccccc1C(=O)O)NCc1ccco1`, the “activity, negative = inhibition” value was 8.39%.

As a reminder, the AC50 is the midpoint of the concentration-response curve, whichever way the signal moves. In the case of `Cc1cccc(OCCn2c(S(=O)(=O)O)nc3ccccc32)c1`, the “activity, negative = inhibition” value is -12.6%.

With `CN(C)CCNC(=O)C1CCCNC1=O` (stereo not given), the “activity, negative = inhibition” value was 0.683%.

For the compound `Clc1ccc(CN2CCCN(Cc3ccc(Cl)cc3)C2c2cc3ccccc3c3ccccc23)cc1`, the concentration at half-maximal activity (AC50) was 794 nM (active).

Consider `O=C1C2C3C=CC(C3)C2C(=O)N1/N=C/c1cn(Cc2ccc(F)cc2)c2ccccc12` (stereo not given), for which the “activity, negative = inhibition” value was -24.6%.

Regarding `COC(=O)c1ccccc1NC(=O)CSc1nnc(C(CO)NC(=O)c2ccccc2Cl)n1C` (stereo not given), the “activity, negative = inhibition” value is 9.84%.

With `FC(F)(F)c1ccccc1-c1ccc2ncnc(NC3CC3)c2c1`, the concentration at half-maximal activity (AC50) was 316 nM (active).

For the compound `CC1(C)OCC([C@H](O)C2=CCCCC2=O)CO1`, the “activity, negative = inhibition” value is -1.5% [at 11.4 µM].

Consider `COc1cccc(Nc2ncc3ncc(=O)n(C4CC4)c3n2)c1`, for which the AC50 is 631 nM (active).

For the compound `O=C(NCC1COc2ccccc2O1)C1C2C=CC3(CN(Cc4cccs4)C(=O)C13)O2` (stereo not given), the “activity, negative = inhibition” value is -8.02%.

For the compound `CCc1c(C)nc(N)n2c(SCC(=O)Nc3ccccc3)nnc12`, the “activity, negative = inhibition” value was -17.2%.

Consider `Cn1cccc1C(=O)N1CCC[C@@]2(CCN(C(c3ccccc3)c3ccccc3)C2)C1`, for which the AC50 is 20000 nM (active).

For the compound `Cc1ccc(Oc2ccccc2/C=C2\SC(=O)N(C)C2=O)cc1`, the AC50 was 3160 nM (active).

Take `O=C(O)CCCc1ccc2ccc3ccccc3c2c1`: the AC50 was 2000 nM (active).

Consider `O=C(N/N=C1/C[C@@H](O)[C@@H](O)[C@@H]2[C@H]3C(=O)N(c4ccc(F)cc4F)C(=O)[C@@H]3CC[C@@H]12)OCc1ccccc1`, for which the activity, negative = inhibition was -2.1% [at 11.4 µM].

In the case of `Cc1nc2cnc(N3CCN(C)CC3)nc2n(C)c1=O`, the AC50 is 12600 nM (active).

For `COCCn1c(=O)c(-c2cccs2)nc2cnc(N(C)C)nc21`, the AC50 was 2000 nM (active).

Consider `CCCCCC(=O)Nc1cccc(-c2nc3ncccc3o2)c1`, for which the AC50 was 2000 nM (active).

`S=C(S)N1CCCC1`: the AC50 was 12600 nM (active).

`O=C1C2[C@@H](c3ccccc3)N[C@@H](c3ccccc3)C1[C@H](c1ccccc1)N[C@H]2c1ccccc1`: the activity, negative = inhibition is -18.6% [at 11.4 µM].

For the compound `Cc1ccn2c(NC(=O)c3ccccc3)c(-c3cccs3)nc2c1`, the AC50 was 22400 nM (active).

As for `Nc1nc(Sc2ccc([N+](=O)[O-])c3nonc23)c2[nH]cnc2n1`, the “activity, negative = inhibition” value was -26.1% [at 2.29 µM].

`O=C(N/N=C/c1ccc(O)cc1)c1ccc(COc2cc(Cl)ccc2Cl)o1`: the AC50 was 4470 nM (active).

For the compound `Cc1ccccc1C(=O)N1CCN(c2ccc([N+](=O)[O-])c(NCc3ccco3)c2)CC1`, the “activity, negative = inhibition” value is -15.1%.

For the compound `c1csc(CNc2ncncc2-c2ccc3c(c2)OCO3)c1`, the AC50 is 200 nM (active).

Regarding `CN(C)c1ncc2nc(-c3cccs3)c(=O)n(C[C@H]3CCCO3)c2n1`, the AC50 was 1580 nM (active).

Turning to `COC(=O)c1ccccc1N/C=C1\CCc2c(c(C)nn2-c2ccccn2)C1=O`, the AC50 is 6310 nM (active).

Take `Cc1cc(C)c2c(N=NN(C)C)[nH]nc2n1`: the AC50 was 2240 nM (active).

`CCn1c(=O)[nH]c2ccccc2c1=O`: the AC50 is 1780 nM (active).

Consider `O=C(O)c1ccccc1C1c2ccccc2Oc2ccccc21`, for which the activity, negative = inhibition was -20.4% [at 2.29 µM].

As to `O=C(OC1CCN(c2ncc(C(F)(F)F)cc2Cl)CC1)c1cccc(C(F)(F)F)c1`, the “activity, negative = inhibition” value is -26.7%.

For `c1ccc(-c2nnc(SCc3nc4ccccc4[nH]3)n2Cc2ccco2)cc1`, the AC50 was 14100 nM (active).

For the compound `COc1ccccc1-c1ccc2ncnc(NCc3cccnc3)c2c1`, the AC50 was 794 nM (active).

As for `CC(c1ccc(Cl)cc1)n1c(-c2ccc3ccccc3n2)n[nH]c1=S` (stereo not given), the AC50 is 11200 nM (active).

For the compound `Cc1cccc(CNc2nc(-c3cccc(NS(C)(=O)=O)c3)nc3ccccc23)c1`, the AC50 is 15800 nM (active).

Take `COC(=O)c1ccc(C2C(Oc3ccccc3)C(=O)N2CCc2ccc(OC)c(OC)c2)cc1` (stereo not given): the “activity, negative = inhibition” value was 4.21%.

Regarding `N#C[C@@H](N=Nc1ccccc1C(=O)O)C(N)=O`, the activity, negative = inhibition is -8.23% [at 11.4 µM].

On to `COc1cccc(-c2cc(C(=O)N/N=C/c3ccc(OC)c(COC(C)=O)c3)c3ccccc3n2)c1`, for which the “activity, negative = inhibition” value was -28.3%.

With `FC(F)(F)c1nc(SCc2ccc(Cl)cc2)n[nH]1`, the activity, negative = inhibition is -18.8% [at 2.29 µM].

As to `Cc1ccc(C(=O)NC(=S)Nc2cccc3nsnc23)cc1`, the “activity, negative = inhibition” value was 5.9%.

For the compound `C/C(CCN1CCc2nc(-c3ccccc3)c(-c3ccccc3)cc2C1)=N\OC[C@@H](C)[C@H](OCc1ccccc1)C(C)C`, the activity, negative = inhibition was -4.9% [at 11.4 µM].

On to `O=C(C[C@@H]1C=Cc2ccccc2N1C(=O)c1ccccc1)c1ccccc1`, for which the activity, negative = inhibition is -23.2% [at 2.29 µM].

Regarding `CC(=O)NCCc1ccc(O)c(O)c1`, the “activity, negative = inhibition” value was -2.4%.

`COc1ccc(-n2c(C)nn(C)c2=O)cc1`: the “activity, negative = inhibition” value is -5.51%.

Turning to `O=C(CCN1C(=O)C2C3C=CC(C3)C2C1=O)Nc1c(F)cccc1F` (stereo not given), the “activity, negative = inhibition” value is 2.98%.

As to `O=C(O)CSc1ncccc1[N+](=O)[O-]`, the activity, negative = inhibition is 2.52% [at 11.4 µM].

Regarding `N#Cc1cccc(-c2nccc(NCc3ccccc3)n2)c1`, the AC50 was 501 nM (active).

As to `CCc1ccc(CSc2nccn2-c2ccccc2)cc1`, the AC50 was 1260 nM (active).

In the case of `CC(=O)OC[C@@H]1O[C@@H](O/N=C2/C[C@@H](O)[C@@H](O)[C@@H]3[C@@H]4C(=O)N(Cc5ccccc5)C(=O)[C@H]4CC[C@H]23)[C@H](OC(C)=O)[C@H](OC(C)=O)[C@@H]1OC(C)=O`, the activity, negative = inhibition is -1.74% [at 11.4 µM].

In the case of `CCc1c(C)c(C#N)c2nc3ccccc3n2c1N1CCN(c2cc(C)ccn2)CC1`, the “activity, negative = inhibition” value was -11%.
